# The campaign covered roughly 290,000 compounds. About 570 (0.2%) were called active. Another 1% or so got no clear call; they are omitted. No stated cut-off is given here; in the data, active means inhibition mostly above about 51% (no sharp cut-off); inconclusive means no clear call, values can overlap the other calls; inactive means mostly below about 53%. The sample as a whole holds a higher share of actives than the screen did.
# Target: Voltage-dependent N-type calcium channel subunit alpha-1B (Homo sapiens) (UniProt Q00975)
# Sequence (Q00975 whole entry, looked up): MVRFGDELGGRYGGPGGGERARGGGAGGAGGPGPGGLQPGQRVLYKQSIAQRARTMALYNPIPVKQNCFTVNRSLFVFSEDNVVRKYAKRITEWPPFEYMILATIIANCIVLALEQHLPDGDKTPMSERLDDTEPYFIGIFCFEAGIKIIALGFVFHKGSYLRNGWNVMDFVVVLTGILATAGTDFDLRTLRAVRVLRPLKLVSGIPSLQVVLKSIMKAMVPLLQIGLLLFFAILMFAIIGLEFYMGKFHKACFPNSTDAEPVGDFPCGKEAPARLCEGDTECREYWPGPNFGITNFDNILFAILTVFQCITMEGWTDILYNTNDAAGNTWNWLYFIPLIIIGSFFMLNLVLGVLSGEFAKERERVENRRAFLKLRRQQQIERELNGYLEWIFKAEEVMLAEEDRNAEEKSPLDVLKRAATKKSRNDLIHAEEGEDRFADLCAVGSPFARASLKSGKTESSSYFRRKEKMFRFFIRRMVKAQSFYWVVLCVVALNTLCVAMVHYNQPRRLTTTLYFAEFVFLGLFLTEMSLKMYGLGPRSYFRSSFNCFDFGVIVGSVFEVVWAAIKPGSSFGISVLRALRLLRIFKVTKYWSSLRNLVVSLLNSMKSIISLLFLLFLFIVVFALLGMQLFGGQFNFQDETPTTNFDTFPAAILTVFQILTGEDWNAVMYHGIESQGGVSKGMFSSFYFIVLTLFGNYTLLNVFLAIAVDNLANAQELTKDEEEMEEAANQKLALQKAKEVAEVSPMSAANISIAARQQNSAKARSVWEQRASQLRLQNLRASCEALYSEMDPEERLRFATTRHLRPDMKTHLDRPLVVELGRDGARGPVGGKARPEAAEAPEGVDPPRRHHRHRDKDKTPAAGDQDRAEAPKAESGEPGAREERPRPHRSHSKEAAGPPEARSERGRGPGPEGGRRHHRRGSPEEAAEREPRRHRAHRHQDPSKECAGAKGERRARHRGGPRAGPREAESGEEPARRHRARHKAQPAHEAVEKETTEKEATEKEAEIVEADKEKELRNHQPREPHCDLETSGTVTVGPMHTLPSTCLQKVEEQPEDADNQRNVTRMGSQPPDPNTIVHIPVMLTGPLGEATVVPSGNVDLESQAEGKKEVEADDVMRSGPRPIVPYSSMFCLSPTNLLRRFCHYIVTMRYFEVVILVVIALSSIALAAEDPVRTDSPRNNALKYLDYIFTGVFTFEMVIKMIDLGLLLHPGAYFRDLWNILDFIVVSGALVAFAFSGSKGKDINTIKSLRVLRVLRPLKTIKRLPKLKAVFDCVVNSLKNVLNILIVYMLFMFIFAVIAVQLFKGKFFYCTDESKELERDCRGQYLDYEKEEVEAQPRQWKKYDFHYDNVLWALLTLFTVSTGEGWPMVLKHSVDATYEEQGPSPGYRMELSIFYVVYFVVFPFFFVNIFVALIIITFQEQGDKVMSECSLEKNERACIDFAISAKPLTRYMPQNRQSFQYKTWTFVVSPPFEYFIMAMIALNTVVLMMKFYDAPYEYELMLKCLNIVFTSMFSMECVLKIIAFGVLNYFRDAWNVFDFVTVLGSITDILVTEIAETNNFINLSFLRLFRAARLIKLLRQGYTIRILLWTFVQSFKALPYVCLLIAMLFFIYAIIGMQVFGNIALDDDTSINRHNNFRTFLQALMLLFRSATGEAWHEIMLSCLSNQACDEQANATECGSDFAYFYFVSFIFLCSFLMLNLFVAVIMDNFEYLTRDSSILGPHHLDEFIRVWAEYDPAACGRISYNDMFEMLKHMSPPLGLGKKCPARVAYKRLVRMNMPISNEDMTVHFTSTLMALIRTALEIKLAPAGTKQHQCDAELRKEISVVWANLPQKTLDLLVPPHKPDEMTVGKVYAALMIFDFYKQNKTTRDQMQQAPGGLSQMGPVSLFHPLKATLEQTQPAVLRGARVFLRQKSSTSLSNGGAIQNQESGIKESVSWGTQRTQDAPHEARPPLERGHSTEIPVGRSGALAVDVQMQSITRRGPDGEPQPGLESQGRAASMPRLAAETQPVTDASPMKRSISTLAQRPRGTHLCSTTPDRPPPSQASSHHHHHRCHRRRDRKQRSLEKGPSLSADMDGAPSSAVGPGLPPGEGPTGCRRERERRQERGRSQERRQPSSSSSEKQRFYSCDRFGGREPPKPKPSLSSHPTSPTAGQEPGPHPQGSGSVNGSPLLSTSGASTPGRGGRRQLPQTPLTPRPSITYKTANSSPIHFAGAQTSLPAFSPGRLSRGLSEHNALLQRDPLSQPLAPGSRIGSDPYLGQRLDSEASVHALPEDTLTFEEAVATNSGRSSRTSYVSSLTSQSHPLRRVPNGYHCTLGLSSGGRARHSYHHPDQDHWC
# Assay: inhibitors of Mint1-CaV2.2 protein interaction, biochemical, HTRF (AID 2073)
# Details: at 20 µM, active compounds read high
row,SMILES,inhibition
1,O=C(NNc1ccccc1)Nc1ccccc1F,-15.6% (inactive)
2,CC1=NN(c2ccc(C)cc2)C(=O)/C1=C/c1ccc(-c2cc([N+](=O)[O-])ccc2O)o1,44.4% (inactive)
3,Cc1ccccc1NC1=C(Cl)C(=O)OC1NC(=O)c1ccccc1 (centres undefined),-0.5% (inactive)
4,O=C1C(Cl)=C(NC(=O)c2ccccc2)C(=O)C(Cl)=C1NC(=O)c1ccccc1,81.8% (active)
5,CN(C)[C@@H]1C(=O)C(C(N)=O)=C(O)[C@@]2(O)C(=O)C3=C(O)c4c(O)ccc(Cl)c4[C@@H](O)[C@H]3C[C@@H]12,56.1% (active)
6,c1ccc2c(c1)nc(NCCN1CCOCC1)c1nncn12,6.6% (inactive)
7,CC(C)CNC(=O)c1ccccc1Oc1ccccc1,3.1% (inactive)
8,CC(=O)Nc1ccc(S(=O)(=O)N2CCN(S(=O)(=O)N3CCOCC3)CC2)cc1,-2.3% (inactive)
9,O=C1C2C3C=CC(C3)C2C(=O)N1c1n[nH]c(-c2ccccc2)n1 (centres undefined),11% (inactive)
10,COc1cccc(-c2nnc(Nc3nc4c(F)cccc4s3)o2)c1,43.9% (inactive)
11,Nc1c(C(=O)Nc2ccccc2)sc2nc3c(c(-c4ccco4)c12)CCC3,29.5% (inactive)
12,CCC(=O)Nc1ccc(C(=O)CSc2nc3ccc(C)cc3[nH]2)cc1,32.1% (inactive)
13,CC(=O)Nc1ccc2c(c1)nc1n2CCN(C2CCCCC2)C1,30.1% (inactive)
14,O=C(O)c1ccc(-n2c(=O)c3ccccc3c3ccccc3c2=O)cc1,-2.9% (inactive)
15,O=C1CCC/C(=N/NC(=O)c2sc3ccccc3c2Cl)C1,8.3% (inactive)
16,CCOc1ccccc1C(=O)NC(C(=O)Nc1cccnc1)C(C)C (centres undefined),3.3% (inactive)
17,Cc1nc2ncccn2c1-c1csc(Nc2ccc(O)cc2)n1,25% (inactive)
18,CC(C)CNC(=O)CSc1nc(-c2cccs2)cc(C(F)(F)F)n1,16.7% (inactive)
19,C/C(=N\NC(=O)c1cccs1)c1ccc(C(=O)O)s1,12.5% (inactive)
20,Cc1ccc(C(=O)NCCCN2CCOCC2)cc1Cl,4.3% (inactive)
21,O=C(/C=C/Nc1ccccc1)c1ccccc1,-0.7% (inactive)
22,Oc1ccc(Br)cc1C=Nc1ccc2c3c(cccc13)CC2,53.5% (active)
23,N#CCCN1CCCN(CCC#N)CCN(CCC#N)CCCN(CCC#N)CC1,-13.6% (inactive)
24,O=C(O)/C=C/C(=O)NCc1csc2ccccc12,-5% (inactive)

# Reference: PubChem BioAssay AID2073 (Sanford-Burnham Center for Chemical Genomics, 2009)
